# Test results: PubChem BioAssay AID431 (Sanford-Burnham Center for Chemical Genomics, 2006)
# In all, about 63,000 compounds went through this assay and about 1,100 (1.7%) were called active. The sample holds actives, similar compounds and a random draw of the others, so the mix is not that of the screen. Entries with a potency or affinity are not part of this list. Unmarked numbers belong to inactive results.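 Rule for the calls: active = compounds whose percent cytotoxicity in the single-dose primary screen, scaled between solvent and toxic-drug controls, exceeds 50; inactive = the rest.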
# Assay: viability loss of HPDE-C7K cells – cell-based, fluorescence, HTS, primary screen (AID 431);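 note: 0% = DMSO solvent wells and 100% = doxorubicin-treated wells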
# Conditions: HPDE-C7K KRASV12 cells, Alamar Blue viability, 48 h; at 10 µM; hits give high values
row,SMILES,cytotoxicity
1,COc1cccc(-c2nc(N3CCCCC3)c3ccccc3n2)c1O,-18.8%
2,c1csc(-c2nn3c(C4COc5ccccc5O4)nnc3s2)c1 (stereo not given),-1.6%
3,CCOC(=O)C(CCC#N)(CCC#N)C(=O)OCC,-1.4%
4,COC(=O)c1ccc2[nH]c(C)cc(=O)c2c1,-3.5%
5,COc1ccc(C(=O)CCN2CCCCCC2)cc1,-7.8%
6,Cn1c(CCCCCN)nc2ccccc21,-27.2%
7,CCCOc1ccc2ccccc2c1/C=N/n1c(C)nnc1-n1nc(C)cc1C,39.3%
8,CCc1oc2ccccc2c1C(=O)CCN1CCCCC1,9.9%
9,COc1ccc(N2C(=O)C3CCCN3C2c2ccccc2OC)cc1 (stereo not given),-10%
10,COc1ccc(-c2cc(C(F)(F)F)nc(NC3CCCC3)n2)cc1OC,8.8%
11,C=CCn1c(SCC(=O)NC(=O)NCc2ccco2)nc2sc(CC)cc2c1=O,63.4% (active)
12,CNC(=O)C1C2C=CC3(O2)C1C(=O)N(C1CC1)C3C(=O)NCc1ccc(OC)cc1 (stereo not given),3.6%
13,O=C(O)CCCNc1cc(N2CCC3(CC2)OCCO3)c2noc3c2c1C(=O)c1ccccc1-3,40.2%
14,Cc1oc2cc(O)ccc2c(=O)c1-c1cnn(-c2ccccc2)c1,22.6%
15,COC(=O)/C(=C1/Oc2cc(C)oc(=O)c2S1)C(F)(F)F,70.4% (active)
16,CC(=O)Nc1cccc(NC(=O)c2ccco2)c1,-14%
17,O=C(NCC1CCCO1)c1sc(=S)n2c1[nH]c(=O)c1ccc(C(=O)N3CCCCC3)cc12 (stereo not given),5.2%
18,O=c1c2c3nc4ccccc4nc3n(-c3cccc(F)c3)c2ncn1Cc1ccc2c(c1)OCO2,7.3%
19,CNc1oc(Cc2cccc3ccccc23)nc1C#N,14.7%
20,Cn1c(SCC(=O)Nc2ccc3c(c2)OCCO3)nnc1-c1ccco1,10.1%

row,SMILES,cytotoxicity
1,C=CCNC(=O)c1ccccc1NS(=O)(=O)c1ccc(SC)cc1,26.3%
2,COc1ccccc1CC(=O)N1CCN(c2cccc(C(F)(F)F)c2)CC1,-1.7%
3,O=S(=O)(c1ccc2ccccc2c1)N(CC(O)CN1CCOCC1)c1ccccc1 (stereo not given),-11.1%
4,CCCCn1c(SCC(=O)Nc2nc(C)cs2)nnc1-c1cccnc1,2.9%
5,COc1cccc(NC(=O)NCc2cccn2C)c1,-7%
6,COc1ccc(OC)c(C(O)c2coc3ccc(O)c(CN4CCOCC4)c23)c1 (stereo not given),5.9%
7,Cc1[nH]c(-c2ccco2)nc1C(=O)O,1.6%
8,CS(=O)(=O)N1CCc2cc(S(=O)(=O)Nc3ccc4oc5c(c4c3)CCCC5)ccc21,84.6% (active)
9,CCOC(=O)/C=C(\C)Sc1cc(=O)oc2ccccc12,77.6% (active)
10,COc1ccc2c(c1)CCc1c(C(=O)NCc3ccc(F)cc3)noc1-2,1.6%
11,COCCNC(=O)c1cc2cc(Br)cc(OC)c2oc1=O,0.9%
12,O=C(CSc1nnc(-c2ccccn2)n1Cc1ccccc1)NC1CCCC1,-15.2%
13,Cn1c(=O)c2c(SCc3cccnc3)nc(C3CC3)nc2n(C)c1=O,-15.9%
14,Cc1cccc(NC(=O)CSc2nnc(-c3ccccc3)n2N)c1C,-15%
15,COc1ccc(OC)c(S(=O)(=O)Nc2cc(OC)c(Cl)cc2OC)c1,6.9%
16,CC(=O)C1=C(C)NC(SCC(=O)c2ccc(Cl)cc2)=C(C#N)C1c1ccco1 (stereo not given),50.5% (active)
17,COc1ccc(-c2nnc(NC(=O)c3ccc(S(=O)(=O)N4COCC4(C)C)cc3)o2)cc1,14.3%
18,O=C(CC1CCCCC1)c1c(O)c2ccccc2oc1=O,59.2% (active)
19,CCCC(c1nnnn1C(C)(C)CC)N(Cc1ccco1)Cc1cc2ccc(OC)cc2[nH]c1=O (stereo not given),55.7% (active)
20,CN1CCN(S(=O)(=O)c2ccc(NC(=O)Nc3cccc(Cl)c3)cc2)CC1,53% (active)

row,SMILES,cytotoxicity
1,COc1cc(-c2c(C#N)c(N)nc3c2CCCC3)ccc1O,-23.5%
2,Cn1c(-c2ccc3c(c2)OCO3)cnc1N,8.4%
3,CSc1ccc(S(=O)(=O)Nc2ccc3c(c2)OCCO3)cc1,9.5%
4,Cc1csc2nc3ccccc3c(=O)n12,2.6%
5,Cc1ccc(Nc2cc(C)nn2-c2nc(C)cc(=O)[nH]2)cc1,101% (active)
6,O=C(CC(c1ccccc1)c1cc(Cl)ccc1O)N1CCOCC1 (stereo not given),10.5%
7,CCOc1ccc(N2Cc3ncccc3C2=O)cc1,-0.1%
8,COc1ccc(NC(=O)c2cc(-c3ccccc3OC)on2)cc1,38.7%
9,CCN1CCN(C(=O)C2CCN(Cc3nc(-c4cccc(Cl)c4)oc3C)CC2)CC1,1.9%
10,CCCN(CCC)C(=O)C1CCN(c2cc(C)nc3c(-c4ccc(OC)c(OC)c4)c(C)nn23)CC1,7.2%
11,CC(C)(C)Nc1ncnc2c1cnn2-c1ccccc1,17.2%
12,Oc1ccccc1-c1cc(C(F)(F)C(F)F)[nH]n1,-5.1%
13,CC(C)N(C(=O)CSc1nnnn1C1CCCC1)C(C)C,-9.6%
14,COc1ccc(C(=O)CSc2nnc(-c3ccoc3C)n2CC2CCCO2)cc1 (stereo not given),-33%
15,CC1CCCC(C)N1C(=O)Cn1c(SCC(=O)Nc2ccc3c(c2)OCO3)nc2ccccc21 (stereo not given),8.4%
16,O=C(Nc1ccc(N2CCOCC2)cc1)Nc1ccc2nc(-c3ccco3)c(-c3ccco3)nc2c1,80.3% (active)
17,CCOC(=O)c1c(C)n(C)c2ccc(O)c(CN3CCN(C)CC3)c12,4.9%
18,CCCCn1c(-c2nonc2NC(=O)c2ccccc2Cl)nc2ccccc21,53.9% (active)
19,CCN(CC)CCCN1C(=O)C(=O)/C(=C(/O)c2ccc3c(c2)OCCO3)C1c1ccco1 (stereo not given),5.8%
20,COC(=O)C1=C(C)NC(C)=C(C(=O)OC)C1c1ccc(OC(=O)c2ccco2)cc1,11%
